SMN2 splice enh: qHTS Assay for Enhancers of SMN2 Splice Variant Expression. Potency, µM (titrated, usually from 46.1 µM), most hits filed as activators. actives 2.8% (n = 210,000). HEK293 SMN2-luciferase splicing reporter, luminescence, 30-36 h; note: nearly all actives have a fitted effect of over 55% in size
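HEK293 cells carry an SMN2 minigene-luciferase reporter in which exon 7 inclusion puts luciferase in frame. Cells were seeded at 2000 cells/well, attached for 10-12 hours, then exposed to compounds for 30-36 hours at 37C before ONE-Glo luminescence.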
Rab9 promoter act: qHTS Assay for Rab9 Promoter Activators. actives 2.8% (n = 320,000). AID 485297, 2010. Potency, µM (highest dose often 9.22 µM), hits mostly activators. Huh7 Rab9 promoter-luciferase reporter, luminescence, 24 h; note: nearly all actives have a fitted effect of over 60% in size
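Stable Rab9-luc Huh7, 1500 cells/well, 2 h settle; cmpd in DMSO, 24 h, 37 °C/5% CO2; luciferase reagent 10 min RT; luminescence.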
ELG1 genotox: qHTS screen for small molecules that induce genotoxicity in human embryonic kidney (HEK293T) cells expressing luciferase-tagged ELG1; HEK293T ELG1-luciferase reporter, luminescence, 16 h; Potency, µM (highest dose often 46 µM), hits mostly activators; actives 1.3% (n = 330,000); note: nearly all actives have a fitted effect of over 60% in size
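After overnight (16 hr) compound treatment at 37 °C, ELG1-luciferase HEK293T cells were lysed with ONE-Glo; luminescence quantified 30 min later at room temperature.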
NPC1 promoter act: qHTS Assay for NPC1 Promoter Activators. Huh7 NPC1 promoter luciferase reporter, 24 h. Potency, µM (top dose mostly 9.22 µM), actives largely listed as activators. actives 2.4% (n = 320,000). AID 485313, 2010; note: nearly all actives have a fitted effect of over 60% in size
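Luminescence from an NPC1 promoter-driven luciferase reporter in stably transfected Huh7 cells was measured after 24 h compound treatment at 37 °C, followed by 10 min ambient incubation with luciferase detection reagent.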
FLuc counter: qHTS profiling assay for firefly luciferase inhibitor/activator using purifed enzyme and Km concentrations of substrates (counterscreen for miR-21 project) | Luciferin 4-monooxygenase (Photinus pyralis), P08659 | purified FLuc, Km substrates, luminescence inhibition | Potency, µM (titrated, usually from 57.5 µM), most hits filed as inhibitors | actives 6.9% (n = 360,000) | AID 588342, 2011; note: nearly all actives have a fitted effect of over 55% in size
Target sequence (P08659 whole entry, looked up): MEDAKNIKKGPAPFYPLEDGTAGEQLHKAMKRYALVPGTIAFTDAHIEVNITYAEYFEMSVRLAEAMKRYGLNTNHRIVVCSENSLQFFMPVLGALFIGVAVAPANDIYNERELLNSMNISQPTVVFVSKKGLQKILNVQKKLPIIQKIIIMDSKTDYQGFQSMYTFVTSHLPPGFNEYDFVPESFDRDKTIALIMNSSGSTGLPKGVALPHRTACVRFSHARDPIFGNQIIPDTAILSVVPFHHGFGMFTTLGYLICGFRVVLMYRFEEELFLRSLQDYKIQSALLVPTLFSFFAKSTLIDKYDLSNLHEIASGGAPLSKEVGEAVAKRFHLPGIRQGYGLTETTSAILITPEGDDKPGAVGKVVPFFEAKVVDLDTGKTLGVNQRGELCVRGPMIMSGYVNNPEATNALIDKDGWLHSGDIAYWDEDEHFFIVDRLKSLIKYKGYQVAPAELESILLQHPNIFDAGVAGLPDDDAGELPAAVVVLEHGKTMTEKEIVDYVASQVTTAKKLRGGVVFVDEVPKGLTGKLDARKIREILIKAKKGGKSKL
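Biochemical qHTS of compounds, final roughly 60 µM downward over six points, against 10 nM purified firefly luciferase using Km concentrations of substrates (10 uM D-luciferin, 10 uM ATP) in Tris acetate pH 7.5 buffer; luminescence output.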
Large screens that a line does not name were inactive. Compounds with a hit are over-represented: about 7.4% of the library has one in this group of screens. Calls come from the whole dose curve; as a rule, active = well fitted curve in the direction sought with a large enough effect; inconclusive = small, poorly fitted or top-dose-only effect, or another doubt; inactive = no such curve, though single readings can be large; an effect the other way counts as inactive or inconclusive.

O=c1oc2ccccc2n1CCCOc1ccccc1Cl	SMN2 splice enh 20µM, FLuc counter 12µM (no result: Rab9 promoter act, ELG1 genotox, NPC1 promoter act)
Cc1ccc(CNC(=O)[C@H]2C[C@@H]2[C@H](NP(=O)(c2ccccc2)c2ccccc2)c2ccccc2)c(F)c1F	none (no result: Rab9 promoter act, ELG1 genotox, NPC1 promoter act, FLuc counter)
CCOc1ccc(Nc2nc(-c3cccc(Cl)c3)c3c(n2)-c2ccccc2OC3)cc1	FLuc counter 12µM (no result: SMN2 splice enh, Rab9 promoter act, ELG1 genotox, NPC1 promoter act)
O=C(c1cccc(C(F)(F)F)c1)N1CCN(CCc2ccccc2)CC1	none (no result: SMN2 splice enh)
COc1cccc(C(=O)Nc2cc(C(=O)NCCc3ccccc3)ccc2Cl)c1	SMN2 splice enh 11.2µM, ELG1 genotox inconclusive
CC(C)OC(=O)c1ccc(NC(=O)C2C3CC4OC(=O)C2C4C3)cc1 (centres undefined)	SMN2 splice enh 11µM, Rab9 promoter act 2.8µM, NPC1 promoter act inconclusive, FLuc counter 21µM
COCCn1c(SCc2ccc(F)cc2)nc2ccccc2c1=O	none (no result: SMN2 splice enh)
O=C(O)c1ccc(/C=N/NC(=O)c2cc3c(ccc4ccccc43)o2)cc1	FLuc counter 6µM (no result: SMN2 splice enh)
Cc1nc(N)sc1C(=O)N/N=C/c1c[nH]c2ccccc12	ELG1 genotox 8.2µM, FLuc counter 19µM
CCOc1cc(/C=N/Nc2ccccc2Cl)ccc1OCC(=O)O	ELG1 genotox inconclusive, FLuc counter 21µM
O=C1C(C=NCc2cccnc2)=C(O)c2ccccc21	Rab9 promoter act inconclusive, ELG1 genotox 2.1µM, FLuc counter 1.9µM (no result: SMN2 splice enh)
COc1ccc(C(=O)N/C(=C/c2cccnc2)C(=O)N2CCN(C)CC2)cc1OC	none (no result: SMN2 splice enh)
Cc1cc(CN2CCC(n3nccc3NC(=O)c3ccccc3Cl)CC2)cc(C)c1O	none (no result: SMN2 splice enh)
CCOc1ccc(C(c2c(O)cc(C)n(CCOC)c2=O)N2CCN(c3ccccc3)CC2)cc1 (centres undefined)	none (no result: SMN2 splice enh, Rab9 promoter act, ELG1 genotox, NPC1 promoter act)
O=C(Nc1cccc(F)c1)c1ccc2ncsc2c1	Rab9 promoter act 3.5µM, NPC1 promoter act 2.2µM, FLuc counter 13µM (no result: SMN2 splice enh)
O=C(CC1C(=O)NCCN1Cc1cccc(F)c1F)NCCCC1CCCC1 (centres undefined)	none (no result: SMN2 splice enh)
CCCCc1nnc(NC(=O)C2CC(=O)N(Cc3ccccc3)C2)s1 (centres undefined)	none (no result: SMN2 splice enh)
O=C(c1ccccc1Cl)N1CCCCC1CCN1CCCCC1 (centres undefined)	none (no result: Rab9 promoter act, ELG1 genotox, NPC1 promoter act)
CCCCn1c(N)c(N(CCOC)C(=O)CSc2n[nH]c(-c3ccc(OC)cc3)n2)c(=O)[nH]c1=O	FLuc counter 23.9µM (no result: SMN2 splice enh)
O=C(COc1ccc(Br)cc1Cl)NC1CCCCC1	SMN2 splice enh inconclusive, Rab9 promoter act 1.4µM, ELG1 genotox inconclusive, NPC1 promoter act 2.8µM, FLuc counter 3µM
Cc1ccccc1NC(=S)N/N=C/c1ccc(O)cc1O	ELG1 genotox inconclusive, NPC1 promoter act inconclusive, FLuc counter 2.39µM (no result: SMN2 splice enh)
CN(Cc1ccccc1)C(C(=O)NC1CCCCC1)c1ccc(Cl)cc1 (centres undefined)	none (no result: Rab9 promoter act, ELG1 genotox, NPC1 promoter act)
N/C(=N\OC(=O)CSc1ccccc1)c1ccc([N+](=O)[O-])cc1	SMN2 splice enh inconclusive, ELG1 genotox inconclusive, FLuc counter 19µM
O=C(CSc1nnnn1-c1ccc(F)cc1F)Nc1ccccc1F	none (no result: SMN2 splice enh)
CCOC(=O)c1sc2nc(-c3cccnc3)ccc2c1N	Rab9 promoter act 0.5µM, ELG1 genotox 2.6µM, NPC1 promoter act 0.45µM, FLuc counter 0.48µM (no result: SMN2 splice enh)
CC(C)NC(=O)NC(=O)COc1c(F)c(F)cc(F)c1F	none
Cc1cc(N/N=C/c2cccc(F)c2)nc(NCc2ccccc2)n1	FLuc counter 12µM (no result: SMN2 splice enh)
CC(C)(C)n1cnc2cc(NCc3ccccc3Cl)ccc21	FLuc counter 13µM (no result: Rab9 promoter act, ELG1 genotox, NPC1 promoter act)
COc1ccc(/C=N/NC(=O)c2cc3c(ccc4ccccc43)o2)cc1OC	FLuc counter 11µM (no result: SMN2 splice enh)
O=C(NCc1cccnc1)C(C(=O)c1ccc(F)cc1)n1ccccc1=O (centres undefined)	ELG1 genotox 18.4µM
Clc1ccccc1-c1nnc(CNC2CC2)o1	none
Cc1ccc(NC(=O)C2C3CC4OC(=O)C2C4C3)cc1Cl (centres undefined)	SMN2 splice enh inconclusive
